Sequences and labels used below:
B1: ENSMUSG00000061578.1192|Ksr2 (ssRNA)
RNA: GGGAGUUCUACAGUCCGACGAUCGCUUCGAUAUCCGCAUGCUAUGUCUGCUUUUGUUUCUCCACCAUGCCCCCUGCCACCUCUUCUGACAGUGCUCAGAUUUAUCAGCCACCUGACCCACAGACCCAUAUGGACACACUAGAAAGCCCAUCCUAGGUCUUUCCAUGGUCUCUCACACCCCUGUCCCCGUCCCCUCCACCCCCCGGCAGCAUGCUUCACUCUAUGAAUGAGCCGCUGGGAUAUUGACAUGGAGAUGUGUUGAUGGAAAAAGCCUCCACACCCAACAUAACUCUCCAGAGAGAUACUCUUGCGGUCGCACUAGUGUGGAAUUCUCGGGUGUCAAGG
B2: ENSMUSG00000031028.410|Tub|118:122;252:256 (ssRNA)
RNA: GGGAGUUCUACAGUCCGACGAUCGCUUCGAUAUCCGCAUGCUAAGAUCCCUUACCCCUCAUCCCCUCUUCUUUUUGGUCCUUGGCUGGGUAGCAAAUUGGUGAGAAGAGCAGCCUAGUCUGUAAGAGUGCAGGGCAGCUGGAACCUUAGGCAGCUCCUCUCAUACCUACCGGCUCCACACCCUAACACUCUCCACCCUCUGCUCCAAACCAGUUCUUCUGCAGAGUGGUGAUGUUAGCUUCCCCAGCUCCUCUCCAAGUCUAGCUUUUUCUGUCCUUCUGGCUCCAAGGUGCUCACACACUGUCUCUUGCGGUCGCACUAGUGUGGAAUUCUCGGGUGUCAAGG
B3: ENSMUSG00000022095.49|Fam160b2 (ssRNA)
RNA: GGGAGUUCUACAGUCCGACGAUCGCUUCGAUAUCCGCAUGCUACCUUUUAGAGGAGCUAGAGGAUGGCCAGUGAGCGCCUAGAUGCUGCCCUGCAUGUGUUGCGUGACUAUCUCUGCUAUAUUGUGACCAGGGCCACAACAUGAGACAACUCCAGGGGCCAGGGAGAUGAACUGCUGUCUUUGAGGCUGGCUAAAAAAACAAUCCAGUCCAGAGAGAUGGGGAGGGGGGGAGCAAGAACCCUGUCUGUUACAUUAGGUAUCAUGGAAGCUGCUAAGACUCGGCAGGUUUCUCCGAGGCUUCACCUCUUGCGGUCGCACUAGUGUGGAAUUCUCGGGUGUCAAGG
B4: ENSMUSG00000029636.83|Wasf3|141:145 (ssRNA)
RNA: GGGAGUUCUACAGUCCGACGAUCGCUUCGAUAUCCGCAUGCUAACCAGUGGGUGAUACGUUUUCCUGUUUCUUCCCUUUGCAAAUUGAAUUCCAGGUAGAUAUGGUUGUAGAGGGGAAAGUUUAACAAAUCAGAAUGAAAUGUUUGUCUGUUUGCACACUGGGCCUGGUGGCCUCCAAGGAAAACACAACGAUCGUUUGCUUUCUCUAUCUUGGCGCUUGCAACCGAGAGCGGCCAUUUUUAUGAGGGGAGCCCUGUGGGUACUCAUGUGGAAAGUGCCCACUGACUUUGGCAGAUGGAGUUCCUCUUGCGGUCGCACUAGUGUGGAAUUCUCGGGUGUCAAGG
B5: ENSMUSG00000004113.216|Cacna1b (ssRNA)
RNA: GGGAGUUCUACAGUCCGACGAUCGCUUCGAUAUCCGCAUGCUAGUCUUAGGGACAUUGACAGUGUCCAUCAGCAUGUCAGAGAAGCAGCUGUAGUGCCCGUGUUUCUCCCUGAGUCAUGGGUUCUGAAGAAGCCAGAGCGGCACAAUGCGUGCUUGCAUGAGGCACUUUCAGCCUUUUUAAAUCUGACUCUCAGGGAUGGGAUGCCUGCCAAGUAGGGUGUAAUCUCUGUUGUGUUUUUAAAACAACAACAACAAAAUAAAACAAAAAAAAAAAACCUAGUAUUCACUGGAUGCUGAAGAGUGCUCUUGCGGUCGCACUAGUGUGGAAUUCUCGGGUGUCAAGG
B6: ENSMUSG00000035279.61|Ssc5d|92:97;148:152;163:167 (ssRNA)
RNA: GGGAGUUCUACAGUCCGACGAUCGCUUCGAUAUCCGCAUGCUAUAAAGAGGCUAGCAGAGGUGGCCUGGCCCCCCAGCACUCCUGUGCCCAUGACCACCACCACAGAGGAGGAGGAGAGGCCUCUGAGGGGAGAACACACACCCACUCUGAAAUUCACGGUGCUUAAGAUACUCUUAAACAAAAGCCAACCAUACUACAAUCGAACACACGGUGUUGUUACUGGGGAGCAGGGGCUCUGGAGGGACAGAAUUACAAUGCUGAUCCUAACUUGUCAAUGCCAUCUGUGAUGGCGUUGGAGAUCACUCUUGCGGUCGCACUAGUGUGGAAUUCUCGGGUGUCAAGG
B7: ENSMUSG00000031028.6|Tub (ssRNA)
RNA: GGGAGUUCUACAGUCCGACGAUCGCUUCGAUAUCCGCAUGCUAUAGCAGAAGAUGUGUUCACCAUGGAUUACAACUACCCACUGUGUGCACUGCAGGCCUUUGCCAUUGCUCUGUCCAGCUUUGACAGCAAGCUGGCCUGCGAGUAGAGGCCCCCCACUGCCUUUAGGUGGCCCAGUCCGGAGUGGAGCUUGCCUGCCUGCCAAGACAGCCCUGCCUACCCUCUGUUCAUAGGCCCUCUAUGGGCUUUCUGGCCUUACCAACCAGAGACUGGCUGCUCUGCCUCUGCUGCUGAAGCAGGGGGGCUCUUGCGGUCGCACUAGUGUGGAAUUCUCGGGUGUCAAGG
B8: ENSMUSG00000058297.454|Spock2 (ssRNA)
RNA: GGGAGUUCUACAGUCCGACGAUCGCUUCGAUAUCCGCAUGCUAUCAGGAGCAAGGUCACACAGGUCAGAUUAUUGUCGGUCCUGCGGGCCUCAUCCUUGAAUAAGCUGCCUGCCCAGUUCCUCCAUCCGUGUUCCUGCCUGCUCCCGUUCCCUUGUUGCGGGCAGGAGAGGUAGGGCUGUGUUGGAAAGAGUUCAACCAAAUUACGGCAGCACCACAUCUUGCCGAGCCCUGGAGCUGCCCUACUAAGAGCCUCCUUAGCCCUGGGUGCUGGGAAGGAUGGUGUACGUUGGGGAAGUUUGAGGCUCUUGCGGUCGCACUAGUGUGGAAUUCUCGGGUGUCAAGG

This passage reports binding signal results from PMC12864922, “TDP-43 directly inhibits mRNA accumulation in neurites through modulation of mRNA stability”.

Whole data set: some 9,900 sequences, median “r (bound/input frequency ratio)” near 0.7, cut for the highest 2% near 6.5. For the sample, the highest values were picked, then their nearest neighbours and some sequences at random.

In the assay the target is TDP-43 (Homo sapiens, UniProt Q13148 1-414). Kind of assay: RNA Bind-n-Seq with designed 260-mer pool; 25 mM Tris-HCl, 150 mM KCl, 3 mM MgCl2, BSA (printed 500 mg/mL), 20 units/mL SUPERase IN; pH not stated; 500 nM RNA pool, 1 h, 4 C; TDP-43 5, 50, 500 nM; high values mean tight binding. To be noted: protein: recombinant; tags: SBP (GST cleaved off with PreScission; pGEX-GST-SBP). In short, it runs like this: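 An in vitro-transcribed pool of 260-nt 3′ UTR oligos (500 nM) was incubated for 1 h at 4 °C with recombinant SBP-tagged TDP-43 at 5, 50 or 500 nM held on streptavidin beads. The buffer contained 25 mM Tris-HCl, 150 mM KCl, 3 mM MgCl2, BSA and SUPERase IN. Biotin-eluted bound RNA was sequenced, and binding, R, is each oligo's normalized read abundance in the bound sample over that in input.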
Chain of TDP-43 (Q13148 whole entry): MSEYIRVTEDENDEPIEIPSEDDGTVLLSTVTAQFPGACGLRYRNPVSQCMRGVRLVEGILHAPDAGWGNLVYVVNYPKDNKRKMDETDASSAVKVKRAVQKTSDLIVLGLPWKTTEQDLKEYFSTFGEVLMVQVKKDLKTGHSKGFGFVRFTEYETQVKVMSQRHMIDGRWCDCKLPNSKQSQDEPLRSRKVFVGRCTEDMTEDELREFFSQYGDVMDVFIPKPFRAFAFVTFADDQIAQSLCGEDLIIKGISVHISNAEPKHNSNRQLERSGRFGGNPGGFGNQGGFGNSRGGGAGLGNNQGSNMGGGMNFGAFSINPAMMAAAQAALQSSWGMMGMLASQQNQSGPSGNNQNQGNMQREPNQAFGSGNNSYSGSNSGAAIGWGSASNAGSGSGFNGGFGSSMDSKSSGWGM
B1: the binding signal was 1.3 R (bound/input frequency ratio). The same measure for B2: 2.59 R (bound/input frequency ratio); for B3: 1.16 R (bound/input frequency ratio); for B4: 1.97 R (bound/input frequency ratio).

Regarding B5, the binding signal was 1.66 R (bound/input frequency ratio). The same measure for B6: 0.434 R (bound/input frequency ratio); for B7: 0.331 R (bound/input frequency ratio). The result for B8 reads 0.419 R (bound/input frequency ratio).
